Experimental data: PubChem BioAssay AID1851 (National Center for Advancing Translational Sciences (NCATS), 2009)
Screen size: about 16,000 compounds; about 5,100 (32%) were called active. Roughly 25% stayed inconclusive and do not appear here. Some of the results follow. Values without a mark were called inactive. The call rests on the fitted dose curve; in most records, active means well fitted curve in the direction sought with a large enough effect; inconclusive means small, poorly fitted or top-dose-only effect, or effect the other way; inactive means no such curve, though single readings can be large or run the other way.

target: Cytochrome P450 3A4 (Homo sapiens) (UniProt P08684); assay: Cytochrome panel assay with activity outcomes; settings: recombinant CYP, pro-luciferin dealkylation, luminescence, p450-cyp3a4; series mostly up to 57.1 µM
Sequence (P08684 whole entry, looked up): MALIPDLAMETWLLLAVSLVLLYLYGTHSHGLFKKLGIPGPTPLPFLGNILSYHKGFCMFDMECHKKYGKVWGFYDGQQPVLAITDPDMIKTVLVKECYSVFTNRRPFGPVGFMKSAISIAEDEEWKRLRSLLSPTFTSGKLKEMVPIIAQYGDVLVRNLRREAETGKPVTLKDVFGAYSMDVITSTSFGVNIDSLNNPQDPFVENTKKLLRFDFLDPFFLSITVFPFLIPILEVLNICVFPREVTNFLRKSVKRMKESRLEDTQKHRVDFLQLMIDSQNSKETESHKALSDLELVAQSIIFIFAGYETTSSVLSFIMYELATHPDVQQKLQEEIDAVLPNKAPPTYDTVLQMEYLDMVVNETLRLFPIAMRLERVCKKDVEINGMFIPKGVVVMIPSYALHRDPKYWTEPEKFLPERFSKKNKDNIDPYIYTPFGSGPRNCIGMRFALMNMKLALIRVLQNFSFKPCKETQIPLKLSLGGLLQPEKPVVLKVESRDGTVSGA
On the % scale 0 is the no-effect control and ±100 the full control effect.

Row | Compound | activity, negative = inhibition | AC50
1 | CC(=O)NC1(c2cccc(F)c2)CCN(CC(=O)NC(C)C)CC1 | – | inactive
2 | CN1CCN(c2ncc3nc(-c4cccc(C#N)c4)c(=O)n(CCC#N)c3n2)CC1 | – | inactive
3 | O=C(c1cc(C(F)(F)F)cc(C(F)(F)F)c1)N1CCC2(CCCN(Cc3nccs3)C2)CC1 | – | 20 µM (active)
4 | O=C1/C(=C/c2cccnc2)SC(=S)N1Cc1ccco1 | – | 1 µM (active)
5 | O=C(NCc1ccccc1)c1onc(CSc2ccc(F)cc2)c1C(=O)NCCCN1CCOCC1 | – | 2.51 µM (active)
6 | C[C@@H]1c2cccc(O)c2C(O)=C2C(=O)[C@@]3(O)C(O)=C(C(N)=O)C(=O)[C@@H](N(C)C)[C@@H]3[C@@H](O)[C@@H]21 | – | inactive
7 | N[C@@H](Cc1cccc([N+](=O)[O-])c1)C(=O)O | -9.82% [at 11.4 µM] | –
8 | Cc1onc(C(=O)/C=C/N(C)C)c1C(=O)Nc1nccs1 | – | inactive
9 | COC(=O)c1[nH]c2cc(OC)ccc2c1NC(=O)c1ccc2c(c1)OCO2 | – | 7.94 µM (active)
10 | COc1ccc(-n2cnc3sc(-c4ccccc4)cc3c2=O)cc1 | 13% [at 2.29 µM] | –
11 | C=CCn1c(C(C)NC(=O)c2ccccc2)n[nH]c1=S (stereo not drawn) | -3.87% [at 11.4 µM] | –
12 | CN(CCc1ccccn1)c1ccc2c(c1)C(=O)c1ccccc1-2 | – | 3.16 µM (active)
13 | Cc1cc(N)ccc1NC(=O)c1ccccc1 | – | inactive
14 | CCN(CC)c1ccc(/C=C/c2nc3ccccc3s2)cc1 | – | 11.2 µM (active)
15 | COC(=O)C1=C(C)C(c2ccc(OC)cc2)NC(=S)N1 (stereo not drawn) | -11.5% [at 2.29 µM] | –
16 | CCCCNS(=O)(=O)c1ccc(OC)c(Cl)c1Cl | – | 11.2 µM (active)
17 | CN1CCN(c2nc3c(c(=O)n(C)c(=O)n3C)n2C)CC1 | 0.305% [at 11.4 µM] | –
18 | CCOC(=O)c1ccc(NC(=O)Nc2ccc3c4c(cccc24)C(=O)N3CC)cc1 | – | inactive
19 | COc1cccc(OC)c1OCCCCN1CCCC1 | – | inactive
20 | Cc1ccc(NC(=O)c2nnn(-c3cc(C)cc(C)c3)c2N)cc1 | 5.32% [at 2.29 µM] | –
21 | Cc1cccc(C)c1NC(=O)CCN1C(=O)C2C3CCC(C3)C2C1=O (stereo not drawn) | 0.821% [at 2.29 µM] | –
22 | CC(=O)N(C)c1nnc(-c2cnccn2)s1 | – | inactive
23 | Cc1nn(C)cc1C(C(=O)NC1CCCCC1)N(C(=O)Cc1cccs1)c1ccc(C(C)C)cc1 (stereo not drawn) | – | 2.51 µM (active)
24 | C[C@H](CCC(=O)NCC(=O)O)[C@H]1CC[C@H]2[C@H]3[C@@H](C[C@@H](O)[C@]12C)[C@]1(C)CC[C@H](O)C[C@@H]1C[C@@H]3O | – | inactive
25 | CN(C)Cc1cc(O)c(O)c(CN(C)C)c1 | -13.7% [at 11.4 µM] | –

Row | Compound | activity, negative = inhibition | AC50
26 | CCc1ccc(OCC(=O)Nc2ccc(-c3nc4ccccc4o3)c(O)c2)cc1 | – | inactive
27 | Cc1nn(-c2ccc(Cl)cc2)c2sc(C(=O)c3c(N)n(C)c(=O)n(C)c3=O)cc12 | 7.37% [at 2.29 µM] | –
28 | CC(C)=C[C@H]1[C@@H](COC(=O)c2ccccc2Cl)C1(C)C | -18.7% [at 11.4 µM] | –
29 | O=C(COc1ccc(-c2ccccc2)cc1)N/N=C/c1ccccc1Br | – | 14.1 µM (active)
30 | O=C(NNC(=S)Nc1ccccc1)C1CC1 | – | inactive
31 | CCc1n[nH]c(=S)n1/N=C/c1ccc2c(c1)OCO2 | – | 14.1 µM (active)
32 | Cc1noc(C)c1C(=O)N1CCC[C@@]2(CCN(Cc3nccs3)C2)C1 | – | 15.8 µM (active)
33 | Cc1noc(C)c1-c1cncnc1NCc1cccnc1 | – | 3.16 µM (active)
34 | CCNc1ncc2nc(-c3ccc(F)cc3)c(=O)n(C[C@H]3CCCO3)c2n1 | – | inactive
35 | O=C(O)[C@@H](O)[C@@H](O)[C@@H](O)[C@@H](O)C(=O)O (tested in a mixture with another compound) | – | inactive
36 | NCCNC(=O)c1ccc(Cl)cc1 | – | inactive
37 | Nc1nc2c(c(=O)[nH]1)N[C@H](CCNc1ccc(C(=O)O)cc1)CN2 | -0.744% [at 11.4 µM] | –
38 | CC(=NCCN1CCN(C(=S)Nc2ccccc2)CC1)C1=C(O)CC(C)(C)CC1=O | -20.4% [at 11.4 µM] | –
39 | CC(C)C(NC(=O)C1CCCCC1)C(=O)NC1CCN(Cc2ccccc2)CC1 (stereo not drawn) | – | inactive
40 | S=C(NCc1ccccn1)Nc1cccc(Cl)c1 | – | 10 µM (active)
41 | Clc1ccc(/C=N/c2c(-c3ccc(Cl)cc3)nc3n2CCS3)cc1 | -12.1% [at 2.29 µM] | –
42 | Cc1ccc(C)n1C(Cc1ccccc1)C(=O)O (stereo not drawn) | – | inactive
43 | CN(C)C(=O)c1ccc(-c2cncnc2N2CCNCC2)cc1 | – | inactive
44 | O=[N+]([O-])c1ccc(Nc2nc(N/N=C\c3ccc4c(c3)OCO4)nc(N3CCCCC3)n2)cc1 | – | 1.26 µM (active)
45 | CCN(CC)CCNC(=O)C(C)c1nn(C)c(=O)c2ccccc12 (stereo not drawn) | -0.681% [at 2.29 µM] | –
46 | CC(=O)NC1(c2ccc(F)cc2)CCN(C(=O)Nc2ccc(F)cc2F)CC1 | – | inactive
47 | COC(=O)[C@@]1(Cc2ccc(F)cc2)[C@H]2c3cc(C(=O)N(C)C)n(Cc4ccc(Cl)c(C(F)(F)F)c4)c3C[C@H]2CN1C(=O)c1ccccc1 | – | 2 µM (active)
48 | CC/C(O)=C(\C#N)c1nnc2n1CCCCC2 | – | inactive
49 | OC[C@@H](O)[C@@H](O)[C@@H](O)[C@@H](O)c1nc2ccc(Cl)cc2[nH]1 | -5.7% [at 11.4 µM] | –
50 | O=C(NCc1cccnc1)C1COc2ccccc2O1 (stereo not drawn) | – | 5.01 µM (active)

Row | Compound | activity, negative = inhibition | AC50
51 | CCCC[S@@](=N)(=O)CC[C@@H](N)C(=O)O | – | inactive
52 | C=CC1=C[C@@H](O)C2OC2C12OCCCO2 (stereo partly drawn) | -4.04% [at 11.4 µM] | –
53 | CCCc1cc2c(cc1NC(=O)c1ccccc1Cl)OCO2 | – | 2.24 µM (active)
54 | CN1CCN(c2ncnc3ccc(-c4ccccc4Cl)cc23)CC1 | – | 5.01 µM (active)
55 | COc1ccc(CCN2C(=O)C(Oc3ccccc3C)C2c2ccc3c(c2)OCO3)cc1OC (stereo not drawn) | – | 0.501 µM (active)
56 | C=CCNC(=O)CC(=O)N/N=C/c1cccc(Br)c1 | – | inactive
57 | Cc1cc(/C=C(/C#N)C(=O)Nc2ccccc2)c(C)n1-c1cccnc1 | – | inactive
58 | Cc1cc(C)cc(OCC(=O)Nc2ccc3c4c(cccc24)CC3)c1 | – | inactive
59 | O=C(COC(=O)c1cnccn1)NCc1ccccc1 | -20.5% [at 11.4 µM] | –
60 | C/C(CC(=O)NCCCN1CCOCC1)=N\NC(=O)COc1ccc(Cl)cc1 | – | 15.8 µM (active)
61 | COc1cccc(NC(=O)c2oc3ccccc3c2NC(=O)c2ccc3c(c2)OCO3)c1 | – | 1.78 µM (active)
62 | O=C(O)CCCSc1nc2ccccc2s1 | -9.94% [at 11.4 µM] | –
63 | COc1ccc(CN(CCN(C)C)c2ccccn2)cc1 | – | inactive
64 | c1ccc([C@@H]2CN3CCSC3=N2)cc1 | – | inactive
65 | O=C(CSCc1ccccc1Cl)NNC(=S)Nc1ccccc1 | – | 4.47 µM (active)
66 | CCn1c(C)nc2cc(C(=O)NNS(=O)(=O)c3ccccc3F)ccc21 | – | inactive
67 | O=C(c1ccncc1)N1CCC2(CCCN(C(c3ccccc3)c3ccccc3)C2)CC1 | – | 1 µM (active)
68 | N#C/C(=C\c1ccc(O)c(O)c1)C(=O)NCc1ccccc1 | – | 15.8 µM (active)
69 | Cn1c(CCC(=O)Nc2ccc(N3CCOCC3)cc2)nc(=O)c2ccccc21 | -13.8% [at 11.4 µM] | –
70 | CCCn1nc(C(=O)NCC(C)(C)N2CCOCC2)c2ccccc2c1=O | – | 7.08 µM (active)
71 | Fc1cccc(F)c1C(Nc1nncs1)Nc1nncs1 | -16.1% [at 11.4 µM] | –
72 | C=C1C(=O)C=C2CN(C(=O)c3ccccc3)[C@@](Cc3ccc(OC)cc3)(C(=O)OC)[C@@H]12 | – | 1.58 µM (active)
73 | O=C(NC[C@@H](O)CO)c1c(I)c(C(=O)NC[C@@H](O)CO)c(I)c(N(CCO)C(=O)CO)c1I | -4.08% [at 25.6 µM] | –
74 | CCC(=O)Nc1cc2c(cc1C(=O)c1ccccc1)OCCO2 | -4.4% [at 2.29 µM] | –
75 | O=C1CC[C@H](N2C(=O)c3ccccc3C2=O)C(=O)N1 | – | inactive

Row | Compound | activity, negative = inhibition | AC50
76 | CC(C)(C)NC[C@@H](O)COc1ccccc1C1CCCC1 | -7.01% [at 25.6 µM] | –
77 | O=C(/C=C/c1ccc2ccccc2c1)c1ccoc1 | – | inactive
78 | N#Cc1ccc(C(c2nnnn2C2CCCC2)N2CCC(Cc3ccccc3)CC2)cc1 (stereo not drawn) | – | 4.47 µM (active)
79 | Clc1ccc(Cl)c(SCCCN2CCNCC2)c1 | -17% [at 11.4 µM] | –
80 | O=C(c1ccco1)N1CCC2(CC1)CN(Cc1cc(C(F)(F)F)cc(C(F)(F)F)c1)C2 | – | inactive
81 | COc1ccc(-n2c(C)n[nH]c2=O)cc1OC | – | inactive
82 | COc1ccc(-n2cccc2C=O)cc1OC | – | inactive
83 | O=C(Nc1cccc2ccccc12)c1ccccc1 | – | 3.16 µM (active)
84 | Cc1ccc(Cn2cccc(NC(=O)NCc3ccccc3)c2=O)cc1 | – | inactive
85 | Cn1cc(-c2nc3cnc(N4CCNCC4)nc3n(CCc3ccccc3)c2=O)c2ccccc21 | – | 12.6 µM (active)
86 | CCn1c(SCc2ccc(Cl)cc2Cl)nc2nc3c(cc2c1=O)CCCC3 | – | 8.91 µM (active)
87 | CSc1ccc2nnc(-c3cccc(F)c3)n2n1 | – | inactive
88 | CCOc1ccc(S(=O)(=O)NCc2ccc(F)cc2)c2cccnc12 | – | 15.8 µM (active)
89 | COC(=O)\C(C(C)=O)=C(/C=C/C=C/C=C/N(C)C)N(C)C | 1.83% [at 2.29 µM] | –
90 | Cc1ccc(O)c(C(=O)c2cc(C#N)c(=O)n(-c3c(C)n(C)n(-c4ccccc4)c3=O)c2)c1 | – | 5.62 µM (active)
91 | Cc1ccc(S(=O)(=O)CCc2nnc(NC(=O)COc3cccc(C)c3)s2)cc1 | – | 2.82 µM (active)
92 | CCOC(=O)c1[nH]c2cc(OC)c(OC)cc2c1NC(=O)c1ccc2c(c1)OCO2 | – | 7.94 µM (active)
93 | NNC(=O)Cc1cccnc1 | – | 3.16 µM (active)
94 | COc1ncc2nc(-c3cn(C)c4ccccc34)c(=O)n(Cc3ccc(F)cc3)c2n1 | – | 6.31 µM (active)
95 | O=C(Nc1ccccc1C(=O)Nc1ccc2c(c1)OCO2)c1ccco1 | – | 1.26 µM (active)
96 | COCC(=O)N1CCC2(CC1)CCN(c1ncccn1)CC2 | – | inactive
97 | Cn1c(-c2ccc(Br)cc2)cnc1NCc1cccnc1 | – | 3.98 µM (active)
98 | Fc1ccc(Nc2ncncc2-c2ccoc2)cc1 | – | 0.501 µM (active)
